Test results published in PubChem BioAssay AID1159580 (chemical genetic matrix, 2015).
“And” between values parts separate entries of the source, which are not always exact repeats. Identical values can stand only once. Hit rate of the full screen: of about 5,500 compounds, about 2,000 (36%) were called active. Another 18% or so got no clear call; they are omitted. Cut-off read from the data, not from the text of the source: active = normalized growth mostly below about 0.91 (no sharp cut-off); inconclusive = no clear call, values can overlap the other calls; inactive = mostly above about 0.92. Some of the results follow.

Assay: chemical genetic growth profiling, strain panel (AID 1159580);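 note: tested at 20 µM; growth read once vehicle control cultures reached saturation at 30 °C; 1 = growth at the plate median or of vehicle wells; lower values mean less growth of the strain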
Settings: S. cerevisiae deletion strains, growth OD

Measured: normalized growth

CCOc1ccc(NC(C)=O)cc1
inactive: locus YAL013W, strain DEP1, stronger effect = lower value 1.02 | locus YAL021C, strain ccr4, stronger effect = lower value 1.01 | locus YAL026C, strain drs2, stronger effect = lower value 1.01 | locus YAL030W, strain snc1, stronger effect = lower value 1.02 | locus YBL061C, strain skt5, stronger effect = lower value 1.02 | locus YBR009C, strain hhf1, stronger effect = lower value 1.01 | locus YBR021W, strain FUR4, stronger effect = lower value 0.963 | locus YBR023C, strain chs3, stronger effect = lower value 1.01 | locus YBR171W, strain sec66, stronger effect = lower value 1.02 | locus YBR229C, strain ROT2, stronger effect = lower value 1 | locus YBR231C, strain swc5, stronger effect = lower value 1.02 | locus YBR279W, strain paf1, stronger effect = lower value 1.01 | locus YCL011C, strain gbp2, stronger effect = lower value 1.02 | locus YCL016C, strain dcc1, stronger effect = lower value 1.02 | locus YCL029C, strain bik1, stronger effect = lower value 0.989 | locus YCL061C, strain MRC1, stronger effect = lower value 1.01 | locus YCL069W, strain vba3, stronger effect = lower value 1.02 | locus YCR088W, strain abp1, stronger effect = lower value 1.02 | locus YDL005C, strain med2, stronger effect = lower value 1.02 | locus YDL035C, strain GPR1, stronger effect = lower value 0.997 | locus YDL040C, strain nat1, stronger effect = lower value 1.01 | locus YDL074C, strain BRE1, stronger effect = lower value 1.06 | locus YDL101C, strain DUN1, stronger effect = lower value 1.01 | locus YDL134C, strain PPH21, stronger effect = lower value 1 | locus YDL185W, strain tfp1, stronger effect = lower value 0.959 | locus YDL192W, strain arf1, stronger effect = lower value 0.991 | locus YDR001C, strain nth1, stronger effect = lower value 1.02 | locus YDR069C, strain doa4, stronger effect = lower value 1 | locus YDR101C, strain arx1, stronger effect = lower value 0.998 | locus YDR137W, strain rgp1, stronger effect = lower value 1.03 | locus YDR150W, strain NUM1, stronger effect = lower value 0.991 | locus YDR159W, strain sac3, stronger effect = lower value 1.01 | locus YDR162C, strain NBP2, stronger effect = lower value 1.01 | locus YDR195W, strain ref2 1.02 | locus YDR297W, strain sur2, stronger effect = lower value 1.02 | locus YDR318W, strain mcm21, stronger effect = lower value 0.997 | locus YDR334W, strain swr1, stronger effect = lower value 1.02 | locus YDR335W, strain msn5, stronger effect = lower value 1.02 | locus YDR388W, stronger effect = lower value 1 | locus YDR392W, strain spt3, stronger effect = lower value 0.953 | locus YDR502C, strain sam2, stronger effect = lower value 0.994 | locus YEL003W, strain gim4, stronger effect = lower value 1.02 | locus YEL037C, strain rad23, stronger effect = lower value 1.01 | locus YEL061C, strain CIN8 (second series), stronger effect = lower value 1.02 | locus YEL061C, strain CIN8, stronger effect = lower value 1.04 | locus YER015W, strain faa2, stronger effect = lower value 1.01 | locus YER016W, strain bim1, stronger effect = lower value 1 | locus YER110C, stronger effect = lower value 0.979 | locus YER111C, strain swi4, stronger effect = lower value 1.02 | locus YER155C, strain BEM2 (second series), stronger effect = lower value 1.02 | locus YER155C, strain BEM2, stronger effect = lower value 0.984 | locus YER167W, strain BCK2, stronger effect = lower value 0.979 | locus YFR010W, strain ubp6, stronger effect = lower value 1.02 | locus YGL078C, strain dbp3, stronger effect = lower value 0.985 | locus YGL086W, strain mad1, stronger effect = lower value 0.984 | locus YGL167C, strain pmr1, stronger effect = lower value 1.02 | locus YGL173C, strain kem1, stronger effect = lower value 1.01 | locus YGL227W, strain vid30, stronger effect = lower value 1 | locus YGL240W, strain doc1, stronger effect = lower value 1.02 | locus YGL248W, strain PDE1, stronger effect = lower value 1.01 | locus YGL253W, strain hxk2, stronger effect = lower value 1.01 | locus YGR078C, strain PAC10, stronger effect = lower value 1 | locus YGR135W, strain pre9, stronger effect = lower value 1 | locus YGR229C, strain SMI1, stronger effect = lower value 1.02 | locus YGR252W, strain gcn5, stronger effect = lower value 0.986 | locus YHR013C, strain ard1, stronger effect = lower value 1.06 | locus YHR027C, strain rpn1, stronger effect = lower value 1 | locus YHR030C, strain SLT2, stronger effect = lower value 0.984 and 1.02 | locus YHR079C, strain IRE1 (second series), stronger effect = lower value 0.995 | locus YHR079C, strain IRE1, stronger effect = lower value 1.03 | locus YHR094C, strain hxt1, stronger effect = lower value 0.975 | locus YHR129C, strain ARP1, stronger effect = lower value 1.01 | locus YHR142W, strain chs7, stronger effect = lower value 1.01 | locus YHR200W, strain rpn10, stronger effect = lower value 0.992 | locus YIL066C, strain RNR3, stronger effect = lower value 1 | locus YIL073C, strain SPO22, stronger effect = lower value 0.916 | locus YIL125W, strain kgd1, stronger effect = lower value 0.988 | locus YIR030C, strain dcg1, stronger effect = lower value 1 | locus YJL092W, strain hpr5, stronger effect = lower value 1.01 | locus YJL095W, strain BCK1 (second series), stronger effect = lower value 1.01 | locus YJL095W, strain BCK1, stronger effect = lower value 1.09 and 1.01 | locus YJL115W, strain asf1, stronger effect = lower value 1.01 | locus YJL129C, strain trk1, stronger effect = lower value 1.02 | locus YJL134W, strain LCB3, stronger effect = lower value 0.985 | locus YJL154C, strain vps35, stronger effect = lower value 1.01 | locus YJL164C, strain tpk1, stronger effect = lower value 1.02 | locus YJL166W, strain qcr8, stronger effect = lower value 1.02 | locus YJL168C, strain set2, stronger effect = lower value 0.986 | locus YJL187C, strain SWE1 (second series), stronger effect = lower value 0.996 | locus YJL187C, strain SWE1, stronger effect = lower value 1.02 | locus YJR043C, strain POL32, stronger effect = lower value 1.14 | locus YJR066W, strain TOR1, stronger effect = lower value 0.961
